Reference: PubChem BioAssay AID1918 (Vanderbilt High Throughput Screening Facility, 2009)
The whole screen tested about 130,000 compounds, of which about 2,500 (1.9%) were called active.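 How the source made its calls: active means signal ratio slope over the read window, or its plate-corrected B-score, at least 3 SD from the plate mean, either direction; inactive means the rest.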 This excerpt belongs to a sample that is enriched for actives.

Molecular target: ATP-sensitive inward rectifier potassium channel 1 (Homo sapiens) (UniProt P48048)
Assay: ROMK potassium channel modulators, primary screen, cell-based, thallium flux, MLSMR library (AID 1918);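 further: B-score of the F/F0 ratio slope over 7 to 12 s after thallium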
Settings: Tet-inducible ROMK, thallium flux fluorescence; at 10 µM; actives lie on both sides

Sequence of ATP-sensitive inward rectifier potassium channel 1 (Homo sapiens) (P48048 whole entry, looked up): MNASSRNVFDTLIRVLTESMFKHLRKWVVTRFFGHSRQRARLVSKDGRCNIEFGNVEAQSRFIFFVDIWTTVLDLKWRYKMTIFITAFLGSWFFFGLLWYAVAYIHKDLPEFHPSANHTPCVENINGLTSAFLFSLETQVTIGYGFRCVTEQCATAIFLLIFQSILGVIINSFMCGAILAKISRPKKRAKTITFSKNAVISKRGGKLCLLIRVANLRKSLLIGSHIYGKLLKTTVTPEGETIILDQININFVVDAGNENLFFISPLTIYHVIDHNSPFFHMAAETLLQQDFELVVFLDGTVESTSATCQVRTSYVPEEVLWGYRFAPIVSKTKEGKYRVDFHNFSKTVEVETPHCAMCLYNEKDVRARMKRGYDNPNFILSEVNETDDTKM

| SMILES | B-score |
| --- | --- |
| CCOc1ccc(N2CC(C(=O)NCCN3C(=O)S/C(=C\c4cccnc4)C3=O)CC2=O)cc1 (centres undefined) | 0.439 (inactive) |
| Cc1ccc(S(=O)(=O)Nc2nc(N)n(-c3ccccc3)n2)cc1 | 0.00772 (inactive) |
| Cn1c(CC(=O)Nc2ccccc2)nnc1SCC(=O)c1ccccc1 | 0.607 (inactive) |
| Cc1cc(/C=N/NC(N)=O)c(C)n1C1CCCCC1 | 3.24 (active) |
| O=C1C2C3C=CC(C3)C2C(=O)N1c1ccc(-c2nc3ccccc3c(=O)o2)cc1 (centres undefined) | -0.106 (inactive) |
| CCCCc1nc(NCc2ccccc2)c(C#N)c2c1CCCC2 | 0.19 (inactive) |
| O=C(CCC1CCCN(C(=O)Cc2ccc(F)cc2)C1)N1CCN(c2ccccn2)CC1 (centres undefined) | 2.32 (inactive) |
| COc1ccc(-c2[nH]ncc2CN(C)Cc2cc(C)[nH]n2)c(F)c1 | 0.139 (inactive) |
| CSc1cccc(NC(=S)N(C(C)C)C(C)c2ccccn2)c1 (centres undefined) | -0.872 (inactive) |
| Cc1ccc(-n2[nH]c(C)c(/C=N/N3C(=O)c4cccc5cccc(c45)C3=O)c2=O)cc1 | 3.89 (active) |
| Cc1cccc(NC(=O)c2ccc3nsnc3c2)c1C | 0.488 (inactive) |
| COc1cc2c(cc1OC)CN(C(=O)c1cc(=O)c3ccccc3o1)CC2 | 2.64 (inactive) |
| C/C(=N\N1CCN(Cc2ccc(C)cc2)CC1)c1ccco1 | -0.228 (inactive) |
| CCS(=O)(=O)c1ccc(C(=O)NC)c(Cl)c1Cl | 0.613 (inactive) |
| COc1ccc(CN(C(=O)c2cccs2)c2nccs2)cc1OC | 4.52 (active) |
| CC(NC(=O)CC1SC(N)=NC1=O)c1ccccc1 (centres undefined) | 1.24 (active) |
| O=C(Nc1ccncc1)c1ccccc1[N+](=O)[O-] | -0.131 (inactive) |
| O=c1c2c(nc3nc[nH]n13)CCC2 | 0.251 (inactive) |
| CC12CN(Cc3ccccc3)CC(C)(CN(Cc3ccccc3)C1)C2=NO | -3.21 (active) |
| Cc1cccc(NC(=O)CSc2nnc(CCNC(=O)OC(C)(C)C)o2)c1C | 0.146 (inactive) |

| SMILES | B-score |
| --- | --- |
| CCOC(=O)C1(CC2CCCCO2)CCN(Cc2nc(-c3cccs3)oc2C)CC1 (centres undefined) | -0.7 (inactive) |
| Cc1ccc2nc3n(c(=O)c2c1)CCC3 | 0.127 (inactive) |
| COc1ccccc1N1CCN(C(=O)c2ccc(Cl)c(S(=O)(=O)N3CCCC3)c2)CC1 | -0.388 (inactive) |
| Cc1nccc(-c2ccc(-n3c(C)ccc3C)cc2)n1 | -1.01 (inactive) |
| O=C1CN(C(=O)COC(=O)c2cnc(Cl)c(Cl)c2)c2ccccc2N1 | -0.857 (inactive) |
| CC(=O)Nc1ccc(NC(=O)CSc2nnc(COc3ccccc3C)n2CC2CCCO2)cc1 (centres undefined) | -0.134 (inactive) |
| Cc1ccc(C(=O)OC2CCCN(C)C2)cc1 (centres undefined) | 0.17 (inactive) |
| CN(C)c1nc(-c2cccnc2)nc(-c2ccc(Cl)cc2)c1C#N | -1.03 (inactive) |
| Cc1noc(COc2ccccc2OCC(O)CNC(C)(C)C)n1 (centres undefined) | -0.0138 (inactive) |
| CCOC(=O)N1CCN(C(=O)c2ccccc2N(Cc2ccccc2)S(=O)(=O)c2ccc(OC)cc2)CC1 | 2.44 (inactive) |
| COc1ccc(CCNC(=O)COC(=O)/C=C/c2cccs2)cc1OC | -0.931 (inactive) |
| COc1ccccc1-n1c(=S)[nH]c2c(sc(=S)n2-c2ccc(C)cc2C)c1=O | 2.35 (active) |
| Cc1ccc(N2C(=O)SC(N(CC(=O)O)c3ccc(C)cc3)C2=O)cc1 (centres undefined) | 0.244 (inactive) |
| COc1ccc(-c2onc(C)c2-c2ccc3c(c2)OCCO3)c(O)c1 | -0.0517 (inactive) |
| O=c1c2c(nc3cc(-c4cccc(Cl)c4)[nH]n13)CCCC2 | -0.277 (inactive) |
| CNC(=S)NNC(=O)c1cccn(Cc2ccccc2)c1=O | 0.643 (inactive) |
| Cc1cc2cc(CN(Cc3cccs3)Cc3nnnn3CC3CCCO3)c(=O)[nH]c2cc1C (centres undefined) | -5.43 (active) |
| Cc1ccccc1NC(=S)NNC(=O)c1cccc(Br)c1 | -1.36 (inactive) |
| CCC(C(=O)Nc1ccc(C(C)C)cc1)c1ccccc1 (centres undefined) | -0.192 (inactive) |
| CCN(CCn1cccn1)Cc1cn[nH]c1-c1ccc(OC)cc1F | 0.488 (inactive) |

| SMILES | B-score |
| --- | --- |
| Cn1c(-c2ccccc2)c[n+]2c1CCCCC2 | 0.591 (inactive) |
| COC(=O)c1ccccc1NC(=O)C1CC(=O)N(c2ccc(OC)cc2)C1 (centres undefined) | 0.403 (inactive) |
| COc1ccc(CC(=O)NC(C)CCc2ccccc2)cc1 (centres undefined) | -0.201 (inactive) |
| CCOC(=O)c1ccc(-c2ccc(C(=O)Nc3cccnc3)o2)cc1 | 0.149 (inactive) |
| C/C(=N\Nc1nc(N2CCOCC2)nc(N2CCOCC2)n1)c1ccc([N+](=O)[O-])cc1 | 0.473 (inactive) |
| Cc1ccc(C(=O)N2CCCC(c3ccccc3)=N2)cc1 | -0.95 (inactive) |
| CC1CCCN(S(=O)(=O)c2ccc(N(C(=O)c3cnccn3)C(C(=O)NC3CCCCC3)c3cccs3)cc2)C1 (centres undefined) | -3.38 (active) |
| Cc1ccc(C)c(NC(=O)CCC(=O)N/N=C2/CC(=O)CC(C)(C)C2)c1 | -0.197 (inactive) |
| COc1ccc(CC2(CO)CCN(Cc3cnn(C)c3)CC2)cc1 | 0.221 (inactive) |
| COc1ccc(Br)cc1C(=O)Nc1cccc(C)c1C | -2.34 (active) |
| O=C(Cc1ccc([N+](=O)[O-])cc1)N/N=C/c1ccco1 | -1.24 (inactive) |
| Cc1sc2c(c1C)c(=O)n(-c1ccccc1)c(=O)n2CC(=O)NCC1CCCO1 (centres undefined) | 0.885 (inactive) |
| FC(F)(F)c1cccc(Cc2noc(CN3CCC(N4CCCCC4)CC3)n2)c1 | -0.1 (inactive) |
| CCOC(=O)Cc1csc(NC(=O)CSc2ccc(Br)cc2)n1 | -2.72 (active) |
| CCOc1cccc(-n2nnnc2-c2ccc(OC)cc2)c1 | 2.1 (inactive) |
| O=c1[nH]c(-c2ccccc2)c(-c2ccccc2)[nH]1 | -0.0963 (inactive) |
| CCCc1ccc(OCC(=O)NNC(=S)NC(=O)c2ccco2)cc1 | 4.19 (active) |
| O=C(Cc1ccccc1Cl)N1CCN(c2ccccn2)CC1 | -4.7 (active) |
| COC(=O)CNc1nc(Cl)nc(N2CCC(C)CC2)n1 | -0.416 (inactive) |
